Experimental data reported in PubChem BioAssay AID1963321 (National Center for Advancing Translational Sciences (NCATS), 2024).
Inconclusive results are not listed. Values without a mark were called inactive. Active and inactive are the calls of the source. The call rests on the fitted dose curve.

What follows are compounds tested against cAMP-dependent protein kinase catalytic subunit alpha (Homo sapiens) (UniProt P17612) (assay: Protein Kinase A (PKA-HiBiT) enzymatic inhibition screen - Functional assay). Conditions: luminescence; series mostly up to 57.5 µM; activity change, negative = inhibition: at the top concentration.
Outline: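 Kinase-Glo Plus luminescence reported remaining ATP after a 3 h room-temperature kemptide phosphorylation. The reaction used 10 nM PKA-N-HiBiT and 87.5 uM ATP, after 30 min compound preincubation; DMSO neutral, H-89 positive.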

| Structure (SMILES) | activity change, negative = inhibition [%] | Potency |
| --- | --- | --- |
| Cc1cc(F)ccc1-c1nc(NC(CO)CO)nc2c1ccc(=O)n2-c1c(F)cccc1F | 9.07 |  |
| CC(C)CCN1c2nc(Nc3cc(F)c(O)c(F)c3)ncc2N(C)C(=O)C1C (stereo unspecified) | 8.52 |  |
| Cn1ncc(NC(=O)c2nc(-c3c(F)cccc3F)sc2N)c1N1CC[C@@H](N)[C@H](F)CC1 | 8.62 |  |
| O=C(Nc1cc(C(F)(F)F)ccc1N1CCCCC1)c1ccncc1 | 8.94 |  |
| Cc1sc2c(c1C)C(c1ccc(Cl)cc1)=N[C@@H](CC(=O)Nc1ccc(OCCOCCOCCOCCNc3cccc4c3C(=O)N(C3CCC(=O)NC3=O)C4=O)cc1)c1nnc(C)n1-2 (stereo partly specified) | 8.8 |  |
| c1ccc(-c2oc3ncnc(NC[C@@H]4CCCO4)c3c2-c2ccccc2)cc1 | 8.72 |  |
| COc1cc2c(Oc3ccc(NC(=O)C4(C(=O)Nc5ccc(F)cc5)CC4)cc3F)ccnc2cc1OCCCN1CCOCC1 | 9.04 |  |
| N#Cc1cccc(-c2c[nH]c3ncnc(N4CCOCC4)c23)c1 | 8.15 |  |
| C=CC(=O)Nc1cccc(Oc2nc(Nc3ccc(N4CCN(C)CC4)cc3OC)ncc2Cl)c1 | 8.93 |  |
| CN(c1ncccc1CNc1nc(Nc2ccc3c(c2)CC(=O)N3)ncc1C(F)(F)F)S(C)(=O)=O |  | 24.3 µM (active) |
| Cc1cc(Nc2ncc3cc(-c4c(Cl)cccc4Cl)c(=O)n(C)c3n2)ccc1F | 9.03 |  |
| Cc1[nH]c2ccccc2c1C1=C(NCCc2ccc(F)cc2)C(=O)N(C)C1=O | 9.02 |  |
| Cc1cc(NC(=O)c2ccc(C)c(Nc3nccc(-c4cccnc4)n3)c2)cc(-n2cnc(C)c2)c1 | 8.62 |  |
| Cc1cn(-c2cccc(NC(=O)c3ccc(C)c(Nc4nccc(-c5cccnc5)n4)c3)c2)cn1 | 9.04 |  |
| NC(=O)c1cccc(-c2cc(Nc3ccc(OC(F)(F)F)cc3)ncn2)c1 | 7.55 |  |
| Cc1[nH]nc2ncc(C(=O)N3CCC[C@H]3c3ccc(Cl)cc3)cc12 | 8.86 |  |

| Structure (SMILES) | activity change, negative = inhibition [%] | Potency |
| --- | --- | --- |
| CCCCNc1ncc2c(-c3ccc(S(=O)(=O)N4CCOCC4)cc3)nn(C3CCC(O)CC3)c2n1 (stereo unspecified) | 8.94 |  |
| C[C@@H]1CN(CC(=O)Nc2ccc3c(c2)Cc2cccc(-c4cc(=O)cc(N5CCOCC5)o4)c2S3)C[C@H](C)O1 | 8.87 |  |
| Cc1ccc(C(=O)Nc2ccc(Oc3cc4cnn(C)c4cc3-c3cn[nH]c3)c(F)c2)c(=O)n1-c1ccc(F)cc1 | 9.16 |  |
| Nc1nc(NCCNc2ncc(-n3ccnc3)c(-c3ccc(Cl)cc3Cl)n2)ccc1[N+](=O)[O-] | 8.87 |  |
| CCNC(=O)Nc1ccc(-c2nc3c(c(N4CCOC[C@@H]4C)n2)CCN(c2ncccn2)C3)cc1 | 9.16 |  |
| Oc1ccc(-c2ccc(-c3cc(Nc4cccc(CNC5CC5)c4)n[nH]3)cc2)c(O)c1 | -2.94 |  |
| C#Cc1cccc(Nc2ncnc3cc4c(cc23)OCCOCCOCCO4)c1 | 8.9 |  |
| CN1CCN(Cc2ccc(-c3cnc4[nH]cc(-c5ccc6[nH]ccc6c5)c4c3)cc2)CC1 | 8.17 |  |
| CCN(CC)CCOc1ccc(Nc2ncc3cc(-c4c(Cl)cccc4Cl)c(=O)n(C)c3n2)cc1 | 2.72 |  |
| CNc1ncc2cc(-c3cc(NC(=O)NCCC(C)(C)C)c(F)cc3C)c(C)nc2n1 | 9.18 |  |
| CN1CCN(c2ccc(Nc3ncc4cc(C#N)c(=O)n(C5CCCC5)c4n3)cc2)CC1 | 8.73 |  |
| O=C(O)C1(Cc2cccc(Nc3nccs3)n2)CCC(Oc2cccc(Cl)c2F)CC1 (stereo unspecified) | 8.13 |  |
| C[C@@H](NC(=O)c1ncnc(N)c1Cl)c1ncc(C(=O)Nc2cc(C(F)(F)F)c(Cl)cn2)s1 | 9 |  |
| C=CC(=O)N1CCC[C@@H](n2nc(-c3cccc(C(=O)Nc4ccc(C(C)C)c(C)c4)c3)c3c(N)ncnc32)C1 | 9.01 |  |
| Cc1cc(C)c(/C=C2\C(=O)Nc3ccccc32)[nH]1 | 8.87 |  |
